HIF-2a inh: HIF-2a reporter inhibitors, primary screen, luminescence, 786-0 RCC cells | 786-0 RCC cells HIF-2a reporter, luciferase luminescence, overnight | inhibition, % at 18.8 µM | 360,000 compounds, 0.72% hits;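 active = inhibition of the luminescence signal of 40% or more relative to plate controls, in a single-dose primary screen at 18.75 µM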
CF NFkB inh: inhibitors of PAF-induced NF-kB signaling, primary screen, cell-based, GFP fluorescence, uHTS; KKLEB NF-kB-GFP reporter, GFP fluorescence overnight; inhibition, % at 5 µM; 360,000 compounds, 0.86% hits; AID 588850, 2011;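 active = at least 50% inhibition at 5 µM, scaled per plate between neutral and stimulator controls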;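 also: PAF is a Pseudomonas aeruginosa culture filtrate used as stimulus; plate controls were PAF-stimulated DMSO wells for no effect and unstimulated DMSO wells for full effect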
C8 TRAIL sens: viability loss with TRAIL in NB7+C8 cells, primary screen, TRAIL sensitizer project, cell-based, ATPlite luminescence; inhibition (viability loss, TRAIL sensitization), % at 10 µM; 360,000 compounds, 1% hits;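 active = compounds causing at least 50% loss of cell viability in the single-dose screen, relative to plate controls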
Peg3 prom inh-1: Peg3 promoter-driven luciferase inhibitors, primary screen, cell-based, HeLa, luciferase luminescence. HeLa PEG-Prom luciferase reporter, overnight. inhibition, % at 20 µM. 360,000 compounds, 1.7% hits;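 active = inhibition of at least 50% at 20 µM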
PPC-1+TRAIL kill: compounds killing PPC-1 cancer cells with TRAIL present, primary screen, TRAIL potentiator project, ATPLite luminescence, uHTS | PPC-1 cells + TRAIL, ATPLite viability luminescence | 220,000 compounds, 0.41% hits | cell killing (% activity), % at 4 µM or 5 µM;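 active = cell killing above 50% in the first pass at 4 µM, then a duplicate retest at 5 µM averaging 50% or more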;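 also: plate controls were cells with TRAIL plus DMSO for no effect and medium-only wells lacking cells for full effect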
KKLEB tox: cytotoxicity in KKLEB CF airway cells, primary screen, cytotoxicity control for CF NF-kB inhibitor project, cell-based, uHTS, fluorescence assay plates. KKLEB CF airway cells viability, ATPlite luminescence, overnight; stronger effect = lower value; cells stimulated with P. aeruginosa culture filtrate. activity change (cytotoxicity), % at 5 µM. 360,000 compounds, 0.36% hits;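 active = corrected activity change at or below -50% at 5 µM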
PPC-1 tox: cytotoxicity in PPC-1 cells, confirmation, cytotoxicity control for TRAIL apoptosis potentiator project, cell-based, ATP content luminescence; AID 1447, 2008; shares compounds with PPC-1+TRAIL kill; PPC-1 viability, ATPlite luminescence, overnight; cytotoxicity, % at 5 µM; 1,200 compounds, 50% hits;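 active = reconfirmed compounds whose average cytotoxicity reaches 50% or more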;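 also: 0% = DMSO-treated cells and 100% = wells holding medium but no cells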
Peg3 prom inh-2: Peg3 promoter reporter inhibitors, retest, confirmation, cell-based, HeLa, luciferase reporter, single concentration; shares compounds with Peg3 prom inh-1; HeLa PEG-Prom luciferase reporter, luminescence, overnight; inhibition, % at 20 µM; 1,300 compounds, 84% hits;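 active = at 20 µM dose, 40% or more inhibition averaged across four replicates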
Mdm2 MdmX conf: retested Mdm2-MdmX interaction blockers, confirmation, cell-based, luminescence, single concentration, set 2; shares compounds with HIF-2a inh; SaOS-2 split-luciferase Mdm2/MdmX complementation; inhibition, % at 8 µM; 740 compounds, 99% hits;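 active = mean inhibition of the luminescence signal across two replicates at or above 26 percent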
Target sequence (O15151 whole entry, looked up): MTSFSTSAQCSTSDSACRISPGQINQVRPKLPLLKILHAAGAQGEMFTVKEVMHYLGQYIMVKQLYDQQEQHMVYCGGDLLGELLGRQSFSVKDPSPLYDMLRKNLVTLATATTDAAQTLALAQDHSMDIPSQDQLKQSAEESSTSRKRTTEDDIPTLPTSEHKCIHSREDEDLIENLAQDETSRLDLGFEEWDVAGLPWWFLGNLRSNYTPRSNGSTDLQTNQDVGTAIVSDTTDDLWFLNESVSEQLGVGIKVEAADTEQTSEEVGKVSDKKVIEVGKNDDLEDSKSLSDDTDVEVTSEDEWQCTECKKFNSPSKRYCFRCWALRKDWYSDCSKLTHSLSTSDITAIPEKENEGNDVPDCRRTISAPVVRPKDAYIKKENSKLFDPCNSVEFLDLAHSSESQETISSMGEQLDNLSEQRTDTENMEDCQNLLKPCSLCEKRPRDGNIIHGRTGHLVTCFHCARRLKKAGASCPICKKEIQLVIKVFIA
Target sequence (Q00987 whole entry, looked up): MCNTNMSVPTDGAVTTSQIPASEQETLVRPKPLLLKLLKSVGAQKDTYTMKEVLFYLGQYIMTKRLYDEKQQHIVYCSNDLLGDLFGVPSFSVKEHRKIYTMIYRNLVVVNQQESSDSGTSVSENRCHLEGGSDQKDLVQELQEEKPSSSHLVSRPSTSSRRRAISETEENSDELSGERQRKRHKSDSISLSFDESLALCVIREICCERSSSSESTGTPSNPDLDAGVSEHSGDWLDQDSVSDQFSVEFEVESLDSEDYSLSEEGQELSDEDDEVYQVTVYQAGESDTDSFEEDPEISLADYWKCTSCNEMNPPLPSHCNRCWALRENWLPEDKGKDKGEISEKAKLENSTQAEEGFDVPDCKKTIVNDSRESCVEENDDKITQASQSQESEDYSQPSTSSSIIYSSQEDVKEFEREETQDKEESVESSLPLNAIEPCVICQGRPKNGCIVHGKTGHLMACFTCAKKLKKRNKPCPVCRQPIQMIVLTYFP
Starred values were filed as active, the others as inactive; . = not tested or not shown. An excerpt weighted towards active compounds, which were near 3.1% of everything screened.

SMILES	HIF-2a inh	CF NFkB inh	C8 TRAIL sens	Peg3 prom inh-1	PPC-1+TRAIL kill	KKLEB tox	PPC-1 tox	others
CC(C)[C@]12CC(=O)[C@H](C)[C@H]1C2	-4.9	-4.9	-7.3	7.2	.	-1.0	.
Cc1ccc2nc(N3CCN(C)CC3)[nH]c2c1	-188.3	-14.2	-2.9	-163.1	6.4	-2.9	14.1
CN(Cc1cccc(-c2ccncc2)c1)C(=O)Oc1ccccc1Cc1ccccc1	2.1	.	14.6	.	.	.	.
COc1cc2cc(C(=O)N3CC(COS(C)(=O)=O)c4ccc(O)cc43)[nH]c2c(OC)c1OC (stereo not given)	83.5*	88.1*	91.3*	99.1*	.	-95.9*	.
Cc1cccc(N2C(=O)NC(=O)/C(=C/c3ccc([N+](=O)[O-])o3)C2=O)c1	.	.	.	.	-14.5	.	.
CC(C)N1CCN(Cc2ccc3c(c2)OCCO3)CC1CCO (stereo not given)	14.0	5.0	-6.0	8.4	-9.1	4.5	-6.0
O=c1c2ccccc2nc(CNc2ccccc2)n1-c1ccccc1	8.2	-23.4	-19.4	5.6	24.4	19.7	.
Cc1cccc(OCC(O)CN2CC2)c1 (stereo not given)	12.3	6.4	-10.2	2.7	.	-13.3	.
Oc1c(Cl)cccc1Cc1cc(Cl)cc(Cl)c1O	-3.3	61.0*	12.1	48.8	.	-19.0	.
O=C(Nc1cc(Cl)cc(Cl)c1)N1Cc2ccccc2-n2nncc2C1	1.0	-19.7	-11.8	0.7	.	5.5	.
O=Cc1cn(Cc2ccc(Br)cc2)c2ccccc12	12.8	13.3	27.1	77.5*	.	7.7	.	Peg3 prom inh-2=73.9*
O=C1NC(=O)N(Cc2ccccc2)C(=O)/C1=C\C=C\c1ccco1	45.7*	74.4*	-1.7	88.9*	24.3	-50.9*	.	Peg3 prom inh-2=62.5*
CNCC(O)c1cc(OCc2ccccc2)c(OCc2ccccc2)cc1F (stereo not given)	-18.4	-9.1	17.6	98.0*	.	-8.0	.	Peg3 prom inh-2=89.4*
C=CCn1c(O)c(C(CC)=NCc2ccc3c(c2)OCO3)c(=O)[nH]c1=O	10.2	-1.4	11.0	23.2	1.8	-3.8	.
Cc1cccc(CN(C)C)c1OC(=O)N(C)C	-0.6	8.1	-3.6	8.1	1.2	23.7	7.8
C[C@]12CC[C@H]3C(CCC4(O)CC(O)CC[C@]34C=O)C1=CC[C@H]2c1ccc(=O)oc1 (stereo not given in full)	17.9	48.6	53.8*	105.2*	.	-43.5	.	Peg3 prom inh-2=96.9*
Cc1cc([N+](=O)[O-])c2ccccc2[n+]1[O-]	47.8*	-8.2	32.5	108.3*	93.5*	-11.9	90.8*	Mdm2 MdmX conf=103.2*
COC(=O)C1=C(c2ccc(F)cc2OCc2ccccc2)C[C@@H]2CC[C@H]1N2C(=O)N1CCOCC1	10.7	2.2	1.8	1.7	.	12.0	.
CN(C)Cc1ccccc1OC(=O)N(C)C	14.5	0.7	-11.1	-7.0	16.2	3.0	.
CC(C)(C)n1nnnc1C(CCc1ccccc1)N1CCC(n2c(=O)[nH]c3ccccc32)CC1 (stereo not given)	-27.4	-18.8	-7.7	83.6*	.	-5.4	.	Peg3 prom inh-2=82.4*
O=Cc1cn(Cc2cccc(F)c2)c2ccccc12	11.9	11.4	6.6	85.2*	12.5	4.3	.	Peg3 prom inh-2=65.4*
O=C1NC(=O)N(Cc2ccco2)C(=O)/C1=C/C=C/c1ccco1	87.0*	77.6*	14.8	62.9*	-13.0	-15.4	.	Peg3 prom inh-2=73.1*
CN(C)c1ccc(/C=C/[N+](=O)[O-])cc1	11.1	3.6	17.0	-16.9	8.6	0.3	.
O=c1[nH]c2ccccc2n1C1CCN(C(CCc2ccccc2)c2nnnn2C2CCCCC2)CC1 (stereo not given)	-84.2	86.4*	5.9	97.8*	.	-69.0*	.
CC(C)c1oc(=O)cc2c1[C@@H](O)[C@H]1OC(=O)[C@@]3(C)CC[C@@H](O)[C@@]2(C)C13 (stereo not given in full)	35.2	13.6	19.5	31.0	28.1	-7.3	.
SMILES	HIF-2a inh	CF NFkB inh	C8 TRAIL sens	Peg3 prom inh-1	PPC-1+TRAIL kill	KKLEB tox	PPC-1 tox	others
CN1CCN(c2nc(N)cc(=O)[nH]2)CC1	21.5	0.9	-17.2	-9.8	-12.3	-4.4	.
Nc1ccc(C2(c3ccc(N)cc3)c3ccccc3-c3ccccc32)cc1	27.2	75.0*	-5.4	26.6	1.3	-56.8*	.
COc1ccc(CN2Cc3cc(N4CCCCC4)ccc3-n3nncc3C2)cc1	-4.3	20.3	-23.8	11.6	.	-6.1	.
CC(C(=O)O)N(C(=O)c1ccccc1)c1ccc(F)c(Cl)c1 (stereo not given)	5.6	0.7	0.6	-4.0	8.5	-1.8	.
CCOC(=O)c1c(N)n(CCCOC(=O)c2ccco2)c2nc3ccccc3nc12	-12.6	17.4	51.5*	5.7	20.7	-3.0	.
Cc1c(C(=O)N2CCC3(CC2)OCCO3)sc2ncnc(N3CCN(c4ccccn4)CC3)c12	-2.6	-6.9	-0.3	71.7*	26.4	-4.1	.	Peg3 prom inh-2=55.6*
C[C@@H]1CN([C@@H](C)CO)C(=O)CCCn2nncc2CO[C@H]1CN(C)C(=O)Oc1ccccc1	5.3	8.6	7.1	-13.0	.	-4.5	.
CSCCC(c1nnnn1C1CCCCC1)N1CCC(n2c(=O)[nH]c3ccccc32)CC1 (stereo not given)	-15.0	32.9	-14.6	46.1	.	2.5	.
CCCOc1ccccc1OCC(=O)N1CCN(CC(=O)N2CCOCC2)CC1	12.7	1.6	3.4	2.3	.	0.2	.
CNc1ccc2oc(C[C@H]3O[C@@]4(CC[C@H]3C)O[C@H]([C@H](C)C(=O)c3ccc[nH]3)[C@H](C)C[C@H]4C)nc2c1C(=O)O	86.8*	36.2	82.6*	91.4*	43.5	-55.4*	49.1	Mdm2 MdmX conf=102.5*
CCOC(=O)[C@]12Cc3ccccc3[C@H]1N(C(C)C)C(=O)c1ccccc12	31.1	.	28.6	.	.	.	.

Bioassay records: PubChem, Sanford-Burnham Center for Chemical Genomics
